The whole screen tested about 420,000 compounds, of which about 64,000 (15%) were called active. Roughly 27% stayed inconclusive and do not appear here. Calls follow the shape of the dose curve; as a rule, active = well fitted inhibition curve with a large enough effect; inconclusive = small, poorly fitted or top-dose-only effect; inactive = flat fitted curve, though single readings scatter. Only a sample is shown.
Test: qHTS for Inhibitors of human tyrosyl-DNA phosphodiesterase 1 (TDP1): qHTS in cells in absence of CPT; also: nearly all actives have a fitted effect of over 55% in size
Conditions: DT40 Tdp1-/- hTDP1 cells, no CPT, ATP luminescence, 48 h; activity change, negative = growth inhibition: at 46.2 µM (top of the series)
How it was run: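 Luminescent ATP content (CellTiter-Glo) served as the growth readout. Knockout chicken DT40 cells expressing human TDP1 were exposed to compounds without camptothecin for a minimum 48 hr at 37 °C.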
% is scaled to controls: 0 for no effect and ±100 for the full control effect; potency is read from the fitted curve at half-maximal effect.

SMILES | activity change, negative = growth inhibition | Potency
COc1ccc(OC)c(-c2csc(NC(=O)C3=NNC(=O)CC3)n2)c1 |  | 13 µM (active)
CNc1nc(=O)n(C2CCCO2)cc1C (centres undefined) | -0.128% (inactive) | 
CC(C)Cc1ccc(-c2cc3nc(NCc4cccc(Cl)c4)ccn3n2)cc1 |  | 18.4 µM (active)
CCOc1ccc(C2C(C(=O)O)c3ccccc3C(=O)N2CCN2CCOCC2)cc1 (centres undefined) | -4.91% (inactive) | 
CCCCn1c(N)c(N(CCC(C)C)C(=O)COC(=O)c2ccc(CC)cc2)c(=O)[nH]c1=O | 6.86% (inactive) | 
O=C(CSc1nnc(C2CC2)n1Cc1ccccc1)Nc1cccnc1Cl | 6.73% (inactive) | 
CSc1nnc(-c2ccncc2)n1CCCN1CCCC1=O | -13.2% (inactive) | 
COC(=O)c1ccc(COC(=O)c2cnc(Cl)c(Cl)c2)cc1 | -7.94% (inactive) | 
COC(=O)CN1C(=O)[C@H]2[C@@H](/C=C/c3ccccc3)N3C(=O)CN(Cc4ccccc4)C(=O)[C@@]3(Cc3ccccc3)[C@H]2C1=O | -15.4% (inactive) | 
Cc1ccc(SCC(=O)Nc2ccc3c(c2)OCCO3)cc1 | -4.73% (inactive) | 
CCCNC(=O)c1c(N)n(-c2ccc(S(N)(=O)=O)cc2)c2nc3ccccc3nc12 | -11.3% (inactive) | 
COCCSc1nnc(NC(=O)CCS(=O)(=O)Cc2ccccc2)s1 | -12.4% (inactive) | 
CCOc1ccccc1C(=O)NC1(C(F)(F)F)C(=O)Nc2c1c(=O)[nH]c(=O)n2-c1ccc(F)cc1 (centres undefined) | -13% (inactive) | 
CC1=C2C(=O)OC(c3ccoc3)C2(C)CCC1 (centres undefined) | -12.7% (inactive) | 
CCc1c(-c2ccccc2)nc(N)c(C#N)c1-c1cccs1 | -7.76% (inactive) | 
CCN(CC(=O)N1CCCC1)S(=O)(=O)c1ccc(F)cc1 | 6.24% (inactive) | 
Cc1ccccc1S(=O)(=O)N1[C@@H](c2cccc(Cl)c2)C(C(=O)OC(C)(C)C)=CC[C@H]1c1ccc(Cl)cc1 |  | 16.4 µM (active)
COc1ccccc1CNC(=O)[C@@H]1CCCN1C(=O)[C@@H]1Cc2ccccc2CN1C(=O)OC(C)(C)C |  | 16.4 µM (active)
COc1ccc(N2CCN(S(=O)(=O)c3cc4c5c(c3)C(C)C(=O)N5CCC4)CC2)cc1 (centres undefined) | -23.2% (inactive) | 
N=c1c2c(-c3ccccc3)c(-c3ccccc3)oc2ncn1Cc1ccco1 |  | 20.6 µM (active)
CC(=O)NC1CC2CCCC(C1)N2CC(=O)Nc1ccccc1 (centres undefined) | 2.41% (inactive) | 
COC(=O)c1c(NC(=O)CCCC(=O)O)sc2c1CCCCC2 | 1.24% (inactive) | 

SMILES | activity change, negative = growth inhibition | Potency
CNC(=S)N/N=C/c1ccc(N2CCOCC2)s1 |  | 3.26 µM (active)
Cc1cc(C)c2nc(NC(=O)c3ccc4c(c3)OCO4)sc2c1 | -19.9% (inactive) | 
Clc1ccc(C[n+]2cc(-c3ccc(Cl)cc3)n3c2CCC3)cc1 |  | 5.8 µM (active)
CC(C)c1nnc(NC(=O)CCC(=O)N2CCN(c3cccc(Cl)c3)CC2)s1 | -22.7% (inactive) | 
Cc1c(C)c2ccc(OCC(=O)N3CCN(c4cccc(Cl)c4)CC3)cc2oc1=O |  | 10.3 µM (active)
CNC(=O)N1c2ccccc2C=Cc2ccccc21 | -7.48% (inactive) | 
O=C(NC(=S)NC1CCSC1=O)c1ccccc1F (centres undefined) | -106% (inactive) | 
C=CCn1c(SCC(=O)NC23CC4CC(CC(C4)C2)C3)nc(O)cc1=O | 4.5% (inactive) | 
Cc1c(Cl)cccc1NC(=S)N(Cc1ccccc1)Cc1cccnc1 | -1.9% (inactive) | 
CCN(CCN(C)C)C(=O)c1ccc2nc(C)c(N(C)C(=O)CCc3ccccc3)n2c1 | 10.3% (inactive) | 
CCCc1c(-c2ccccc2F)ncn1Cc1ccccc1OC |  | 1.16 µM (active)
O=C(NCC(c1cccnc1)N1CCc2ccccc21)c1cccc(C(F)(F)F)c1 (centres undefined) |  | 14.6 µM (active)
CCOC(=O)N1CCN(CCC(=O)Nc2cc(OC)ccc2OC)CC1 | -3.04% (inactive) | 
O=c1o[nH]c(-c2ccccc2)c1N=Nc1c(F)cccc1Cl | -4.15% (inactive) | 
CCCCc1c(-c2ccc(Cl)cc2)ncn1CCc1ccccc1OC |  | 3.26 µM (active)
CC(=O)c1ccc(S(=O)(=O)N2CCN(C(=O)/C=C/c3ccc4ccccc4n3)CC2)cc1 | -17.9% (inactive) | 
Cc1cccc(OCCC(=O)Nc2ccccc2C(N)=O)c1 |  | 11.6 µM (active)
CC1=C(/C=C/C(C)=C/C=C/C(C)=C/C=C/C=C(C)/C=C/C=C(C)/C=C/C2=C(C)CCCC2(C)C)C(C)(C)CCC1 | -10.8% (inactive) | 
COc1ccc(Cc2n[nH]c(=S)n2NC(=O)Nc2ccc(C)cc2)cc1 | -0.57% (inactive) | 
CCCN(CCC)C(=O)C1CCCN(c2ncnc3c2nc2n3CCCCC2)C1 (centres undefined) |  | 20.6 µM (active)
CCCOc1ccc(NC(=O)CC2C(=O)N(c3ccccc3)C(=O)N2Cc2ccco2)cc1 (centres undefined) |  | 20.6 µM (active)
COC(=O)c1ccc(CSc2nnc(NC(C)C)s2)cc1 | -17.7% (inactive) | 

SMILES | activity change, negative = growth inhibition | Potency
O=C(O)CCN1C(=O)CC2(CCCCC2)C1=O | -15.2% (inactive) | 
CC(C)(C)c1ccc(C(=O)Nc2ccc3c(c2)CCCN3C(=O)c2cccs2)cc1 |  | 5.8 µM (active)
COc1ccc(CCNC(=O)CN2CCC(n3nnc4cc(F)ccc43)CC2)cc1OC | -21.5% (inactive) | 
O=C(NCCCn1ccnc1)/C(=C\c1ccccc1F)NC(=O)c1ccccc1 | -16.8% (inactive) | 
CCCN(C(=O)COC(=O)CNS(=O)(=O)c1ccc(NC(C)=O)cc1)C1CCS(=O)(=O)C1 (centres undefined) | 24.2% (inactive) | 
Cc1ccc(S(=O)(=O)N2CCN(C)CC2)cc1 | -3.04% (inactive) | 
O=C(COc1ccc([N+](=O)[O-])cc1Cl)Nn1cnnc1 | 2.52% (inactive) | 
CN(C)c1ccnc(Nc2ccc(F)cc2)c1C#N | -0.174% (inactive) | 
CC[C@@]1(C(=O)OC)N[C@H](CN(C)C(C)=O)[C@@H]2C(=O)N(C)C(=O)[C@@H]21 | -6.42% (inactive) | 
COc1cc(C2/C(=C(\O)c3ccc4c(c3)CC(C)O4)C(=O)C(=O)N2Cc2ccco2)ccc1O (centres undefined) | 2.11% (inactive) | 
Cc1ccc(NC(=O)CN(C)S(=O)(=O)c2cnc[nH]2)cc1C | -7.33% (inactive) | 
COc1cc(OC)c(C(=O)NNC(=O)c2ccccc2-n2cccc2)cc1OC | -16.9% (inactive) | 
Oc1ccc(/C=N/N(Cc2ccccc2)c2ccccc2)cc1 | 0.739% (inactive) | 
COc1ccc(C(=O)OCC(=O)NCC2CCCO2)cc1[N+](=O)[O-] (centres undefined) | 12.4% (inactive) | 
Cn1ccc(=Nc2ccc(NC(=O)c3ccc(N=c4ccn(C)c5ccc([N+](=O)[O-])cc45)cc3)cc2)cc1 |  | 3.66 µM (active)
COc1cccc(OCC(=O)NNC(=O)c2cnccn2)c1 | -29.3% (inactive) | 
COc1cc2c(cc1OC)C(c1ccc(C)o1)CC(=O)N2 (centres undefined) | -4.53% (inactive) | 
CN(C(=O)C1CCOC1)c1nnc(-c2cccnc2)s1 (centres undefined) | -7.53% (inactive) | 
COc1ccc(C(=O)c2oc3ccccc3c2NC(=O)COc2cccc(C)c2)cc1 | -5.81% (inactive) | 
CSc1cccc(NC(=O)CSc2ccccc2)c1 | -17.1% (inactive) | 
